Experimental data as given in PubChem BioAssay (NCI).
About 83,000 compounds went through this panel and 20% of them were active in at least one assay; those are over-represented in the sample as a whole.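 Interpretation: 100, growth as untreated; towards 0, rising growth inhibition; 0, no net growth; 0 to -100, cell death. Compounds scoring below 10 were considered active.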 The source made the active and inactive calls.

Experiments:
Test in all cases: NCI-60 one-dose screen, 48 h (100 = growth as untreated, 0 = no growth, -100 = all killed)
HCT-15 colon = tested on: HCT-15 colon
HT29 colon = tested on: HT29 colon
SNB-75 CNS = tested on: SNB-75 CNS
SNB-19 CNS = tested on: SNB-19 CNS
U251 CNS = tested on: U251 CNS
PC-3 prostate = tested on: PC-3 prostate
SK-MEL-5 melanoma = tested on: SK-MEL-5 melanoma
UACC-62 melanoma = tested on: UACC-62 melanoma
LOX IMVI melanoma = tested on: LOX IMVI melanoma
SK-MEL-28 melanoma = tested on: SK-MEL-28 melanoma
SK-MEL-2 melanoma = tested on: SK-MEL-2 melanoma
EKVX NSCLC = tested on: EKVX NSCLC
SN12C renal = tested on: SN12C renal
UO-31 renal = tested on: UO-31 renal
TK-10 renal = tested on: TK-10 renal
ACHN renal = tested on: ACHN renal
CAKI-1 renal = tested on: CAKI-1 renal
A498 renal = tested on: A498 renal
CCRF-CEM leukemia = tested on: CCRF-CEM leukemia
MOLT-4 leukemia = tested on: MOLT-4 leukemia

Measured: growth

CN(C)CCNc1ncc(F)c(-c2cnc3cc(-c4cnn(C)c4)ccn23)n1
inactive: HCT-15 colon; 0.005 µM 99.2% | HCT-15 colon; 30 µM 31.2% | HT29 colon; 0.005 µM 99.7% | HT29 colon; 30 µM 42.8% | SNB-75 CNS; 0.005 µM 100% | SNB-75 CNS; 30 µM 50% | SNB-19 CNS; 0.005 µM 97% | SNB-19 CNS; 30 µM 73.4% | U251 CNS; 0.005 µM 96.3% | U251 CNS; 30 µM 75.9% | PC-3 prostate; 0.005 µM 103% | PC-3 prostate; 30 µM 44.9% | SK-MEL-5 melanoma; 10 µM unless noted 101% [0.005 µM] | UACC-62 melanoma; 0.005 µM 98% | UACC-62 melanoma; 30 µM 82.7% | LOX IMVI melanoma; 0.005 µM 98.6% | LOX IMVI melanoma; 30 µM 19.9% | SK-MEL-28 melanoma; 0.005 µM 105% | SK-MEL-28 melanoma; 30 µM 96.7% | SK-MEL-2 melanoma; 0.005 µM 109% | SK-MEL-2 melanoma; 30 µM 64.6% | EKVX NSCLC; 0.005 µM 97% | EKVX NSCLC; 30 µM 70.1% | SN12C renal; 0.005 µM 98.4% | SN12C renal; 30 µM 30.7% | UO-31 renal; 0.005 µM 94% | UO-31 renal; 30 µM 17.1% | TK-10 renal; 0.005 µM 105% | TK-10 renal; 30 µM 56.4% | ACHN renal; 0.005 µM 96.7% | ACHN renal; 30 µM 15.5% | CAKI-1 renal; 0.005 µM 99.5% | CAKI-1 renal; 30 µM 15.5% | A498 renal; 0.005 µM 99% | A498 renal; 30 µM 41.9% | CCRF-CEM leukemia; 0.005 µM 101% | CCRF-CEM leukemia; 30 µM 14.1% | MOLT-4 leukemia; 0.005 µM 104%
active: MOLT-4 leukemia; 30 µM 1.39%

N=C(N)c1ccc(-c2ccc(-c3ccc(Cl)c(Cl)c3)s2)cc1
inactive: SNB-75 CNS; 10 µM unless noted 103% | SK-MEL-5 melanoma; 10 µM unless noted 94.8% | UACC-62 melanoma; 10 µM unless noted 88.6% | SK-MEL-28 melanoma; 10 µM unless noted 107% | SK-MEL-2 melanoma; 10 µM unless noted 107% | EKVX NSCLC; 10 µM unless noted 72.4% | SN12C renal; 10 µM unless noted 14.3% | UO-31 renal; 10 µM unless noted 54% | TK-10 renal; 10 µM unless noted 109% | A498 renal; 10 µM unless noted 86.7%
active: HCT-15 colon; 10 µM unless noted -62.5% | HT29 colon; 10 µM unless noted 6.02% | SNB-19 CNS; 10 µM unless noted -23.8% | U251 CNS; 10 µM unless noted -65.9% | PC-3 prostate; 10 µM unless noted -24.1% | LOX IMVI melanoma; 10 µM unless noted -71.3% | ACHN renal; 10 µM unless noted -62.7% | CAKI-1 renal; 10 µM unless noted -69% | CCRF-CEM leukemia; 10 µM unless noted 1.96% | MOLT-4 leukemia; 10 µM unless noted -14.9%

N#CSc1c[nH]c2ccc(/C=C/C(=O)/C=C(/C=C/c3ccc4[nH]cc(SC#N)c4c3)OB(F)F)cc12
inactive: SNB-75 CNS; 10 µM unless noted 18% | SNB-19 CNS; 10 µM unless noted 38.2% | A498 renal; 10 µM unless noted 69.1%
active: HCT-15 colon; 10 µM unless noted -73.7% | HT29 colon; 10 µM unless noted -53.6% | U251 CNS; 10 µM unless noted -27% | PC-3 prostate; 10 µM unless noted -22.5% | SK-MEL-5 melanoma; 10 µM unless noted 9.1% | UACC-62 melanoma; 10 µM unless noted -43% | LOX IMVI melanoma; 10 µM unless noted -91.4% | SK-MEL-28 melanoma; 10 µM unless noted -1.41% | SK-MEL-2 melanoma; 10 µM unless noted -30.3% | EKVX NSCLC; 10 µM unless noted -5.64% | SN12C renal; 10 µM unless noted -38.1% | UO-31 renal; 10 µM unless noted -99.3% | TK-10 renal; 10 µM unless noted -0.38% | ACHN renal; 10 µM unless noted -86.4% | CAKI-1 renal; 10 µM unless noted -71.5% | CCRF-CEM leukemia; 10 µM unless noted -27.7% | MOLT-4 leukemia; 10 µM unless noted -37.9%

CC(=O)/C=C/c1ccc(OCc2ccc(Cl)cc2)cc1
active: SK-MEL-5 melanoma; 100 µM -37% | SK-MEL-2 melanoma; 100 µM 4.19%
inactive: HCT-15 colon; 10 µM 96.7% | HCT-15 colon; 100 µM 42% | HT29 colon; 10 µM 94.3% | HT29 colon; 100 µM 36.2% | SNB-75 CNS; 10 µM 91% | SNB-75 CNS; 100 µM 35.6% | SNB-19 CNS; 10 µM 105% | SNB-19 CNS; 100 µM 51.7% | U251 CNS; 10 µM 88.3% | U251 CNS; 100 µM 33.9% | PC-3 prostate; 10 µM 90% | PC-3 prostate; 100 µM 36.1% | SK-MEL-5 melanoma; 10 µM 97.7% | UACC-62 melanoma; 10 µM 95.5% | UACC-62 melanoma; 100 µM 24.6% | LOX IMVI melanoma; 10 µM 86.7% | LOX IMVI melanoma; 100 µM 32.2% | SK-MEL-28 melanoma; 10 µM 112% | SK-MEL-28 melanoma; 100 µM 26.1% | SK-MEL-2 melanoma; 10 µM 101% | EKVX NSCLC; 10 µM 116% | EKVX NSCLC; 100 µM 28.8% | SN12C renal; 10 µM 102% | SN12C renal; 100 µM 48.6% | TK-10 renal; 10 µM 77.6% | TK-10 renal; 100 µM 27.9% | ACHN renal; 10 µM unless noted 109% | A498 renal; 10 µM 82.6% | A498 renal; 100 µM 12.1% | CCRF-CEM leukemia; 10 µM 86.8% | CCRF-CEM leukemia; 100 µM 41.2% | MOLT-4 leukemia; 10 µM 92.8% | MOLT-4 leukemia; 100 µM 16.7%

O=C1c2cc3c(cc2-c2c1c1ccc(Cl)cc1c(=O)n2CCCn1ccnc1)OCO3
active: HCT-15 colon; 10 µM unless noted 7.3% | HT29 colon; 10 µM unless noted -62.9% | SNB-75 CNS; 10 µM unless noted 0.456% | U251 CNS; 10 µM unless noted -33.1% | SK-MEL-5 melanoma; 10 µM unless noted -93% | UACC-62 melanoma; 10 µM unless noted -57.7% | LOX IMVI melanoma; 10 µM unless noted -76.8% | UO-31 renal; 10 µM unless noted -7.59% | ACHN renal; 10 µM unless noted -19% | CAKI-1 renal; 10 µM unless noted 9.62% | A498 renal; 10 µM unless noted -12.9% | CCRF-CEM leukemia; 10 µM unless noted 3.44% | MOLT-4 leukemia; 10 µM unless noted -28.2%
inactive: SNB-19 CNS; 10 µM unless noted 17.3% | PC-3 prostate; 10 µM unless noted 19.9% | SK-MEL-28 melanoma; 10 µM unless noted 15.5% | SK-MEL-2 melanoma; 10 µM unless noted 31.1% | EKVX NSCLC; 10 µM unless noted 42.4% | SN12C renal; 10 µM unless noted 12.6% | TK-10 renal; 10 µM unless noted 46.3%
